Molecules are shown by their SMILES. Unmarked numbers belong to inactive results. Where a call stands in place of a potency, no number is given. Calls of active or inactive are those of the source. Calls follow the shape of the full dose curve.

Chain of Acetylcholinesterase (Homo sapiens) (P22303 whole entry, looked up): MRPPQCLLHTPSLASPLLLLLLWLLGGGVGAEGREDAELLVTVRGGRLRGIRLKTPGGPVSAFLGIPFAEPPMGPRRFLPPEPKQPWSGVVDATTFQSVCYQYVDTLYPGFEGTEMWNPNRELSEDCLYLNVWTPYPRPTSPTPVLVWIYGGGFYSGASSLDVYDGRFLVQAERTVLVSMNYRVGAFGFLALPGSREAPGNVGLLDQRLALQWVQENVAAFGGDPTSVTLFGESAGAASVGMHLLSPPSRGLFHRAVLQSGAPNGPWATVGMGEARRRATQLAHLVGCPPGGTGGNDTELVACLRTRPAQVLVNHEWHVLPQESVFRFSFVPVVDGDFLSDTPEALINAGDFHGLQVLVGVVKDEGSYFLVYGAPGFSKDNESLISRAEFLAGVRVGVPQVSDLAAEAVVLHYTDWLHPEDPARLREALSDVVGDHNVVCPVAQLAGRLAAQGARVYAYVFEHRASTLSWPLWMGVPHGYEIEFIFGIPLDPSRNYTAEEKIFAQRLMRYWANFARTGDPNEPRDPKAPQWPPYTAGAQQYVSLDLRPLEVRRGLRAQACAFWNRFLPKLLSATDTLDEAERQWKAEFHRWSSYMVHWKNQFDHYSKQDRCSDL

The assay addresses Acetylcholinesterase (Homo sapiens) (UniProt P22303). Briefly: Acetylcholinesterase (AChE) small molecule antagonists: enzyme-based qHTS assay (AID 1347397). Also: nearly all actives have a fitted effect of over 55% in size. Particulars: Potency: AChE enzyme activity inhibition; outcome: AChE enzyme activity inhibition; series mostly up to 115 µM. An outline of the steps: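 Compound or DMSO vehicle was pin-transferred onto recombinant human AChE (50 mU/mL as dispensed) and left 30 min at room temperature. Acetylthiocholine with DTNB then started the reaction, read colorimetrically 10 min later.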
As for `C#C[C@]1(O)CC[C@H]2[C@@H]3CCC4=Cc5oncc5C[C@]4(C)[C@H]3CC[C@@]21C`, the Potency entry is “inactive”.

In the case of `CC(=O)Nc1ccc(/C=N/NC(N)=S)cc1`, the Potency result was “inactive”.

In the case of `CC(C)=CCCC(C)CCO` (stereo not given), the Potency result is “inactive”.

For `CC(C)(CCC(=O)O)C(=O)O`, the Potency entry is “inactive”.

With `CCCCOC(=O)CCS`, the Potency entry is “inactive”.

On to `O=C(O)Cc1cccc(-c2cc(CCCCCCc3ccc(O[C@H]4O[C@H](CO)[C@@H](O)[C@H](O)[C@@H]4O)c(-c4cccc(CC(=O)O)c4)c3)ccc2O[C@H]2O[C@H](CO)[C@@H](O)[C@H](O)[C@@H]2O)c1`, for which the activity change, negative = inhibition was 1.01% [at 0.435 µM].

In the case of `Cc1cc(O)c(Cl)cc1C`, the Potency result was “inactive”.

Take `O=C(O)CN(CCN(CC(=O)O)CC(=O)O)CCN(CC(=O)O)CC(=O)O`: the activity change, negative = inhibition is 0.748% [at 23.6 µM].

For `CCOC(=O)C(O)c1ccccc1` (stereo not given), the Potency result was “inactive”.

With `NCCNC(=O)c1ccc(Cl)cn1`, the Potency result is “inactive”.

For the compound `CCn1c2ccccc2c2cc([N+](=O)[O-])ccc21`, the Potency result was “inactive”.

As for `COC(=O)C1CCC(C(=O)OC)CC1` (stereo not given), the Potency entry is “inactive”.

Turning to `O=C1NCN(c2ccccc2)C12CCN(CCCC(c1ccc(F)cc1)c1ccc(F)cc1)CC2`, the Potency entry was “inactive”.

On to `COc1ccc(S(=O)(=O)N2C(=O)[C@@](c3ccccc3OC)(N3C[C@H](O)C[C@H]3C(=O)N(C)C)c3cc(Cl)ccc32)c(OC)c1`, for which the Potency result was “inactive”.

As to `CN(C)CCOC(C)(c1ccccc1)c1ccccn1` (stereo not given), the Potency entry is “inactive”.

Regarding `CCCCCCCCCC=O`, the Potency result was “inactive”.

For `CC1=CC[C@H](C(C)C)C=C1`, the Potency result was “inactive”.

Regarding `O=S(=O)(O)c1cccc(S(=O)(=O)O)c1`, the Potency entry is “inactive”.

For the compound `Nc1cc(S(=O)(=O)O)ccc1S(=O)(=O)O`, the Potency entry was “inactive”.

Consider `CC(C)(Oc1ccc(Cl)cc1)C(=O)OCCCOC(=O)C(C)(C)Oc1ccc(Cl)cc1`, for which the Potency result is “inactive”.

With `O=C1CC(c2ccc(Cl)cc2)CC(=O)N1`, the Potency entry was “inactive”.

As to `COC(=O)c1c(Cl)c(Cl)c(C(=O)OC)c(Cl)c1Cl`, the Potency entry is “inactive”.

Consider `C[C@]12CC[C@H]3[C@@H](CCC4=CC(=O)CC[C@@]43C)[C@@H]1CC[C@@H]2C(=O)CO`, for which the Potency result is “inactive”.

Take `c1ccc(CNc2ncnc3c2ncn3C2CCCCO2)cc1` (stereo not given): the Potency result was “inactive”.

As for `C=CCOCC(CO)(COCC=C)COCC=C`, the Potency entry was “inactive”.

Regarding `CC(=O)NCCO`, the Potency result was “inactive”.

In the case of `Oc1ccc(OCc2ccccc2)cc1`, the Potency entry was “inactive”.

As for `CC(C)(CO)CO`, the Potency result was “inactive”.

For `N[C@@H](Cc1c[nH]c2ccc(O)cc12)C(=O)O`, the Potency result was “inactive”.

As to `CC(C)OCC1CO1` (stereo not given), the Potency result is “inactive”.

Consider `CCCCC(CC)C(=O)OCCOCCOCCOCCOC(=O)C(CC)CCCC` (stereo not given), for which the Potency entry is “inactive”.

`CCN(CC)C(=O)C1CN2CCc3cc(OC)c(OC)cc3C2CC1OC(C)=O` (stereo not given): the Potency result was “inactive”.

Take `CC(C)N1C(=O)c2ccccc2C1=O`: the Potency entry is “inactive”.

Turning to `O=C1OC2(c3ccc(O)cc3Oc3cc(O)ccc32)c2ccc(N=C=S)cc21`, the Potency result was “inactive”.

Regarding `CCC(=O)c1ccc(O)cc1`, the Potency result is “inactive”.

`CCCOCCO`: the Potency result is “inactive”.

On to `CCOC(=O)c1cc(=O)c2c(OCC(COc3cccc4oc(C(=O)OCC)cc(=O)c34)OC(=O)[C@@H](N)CCCCN)cccc2o1`, for which the Potency entry was “inactive”.

As for `O=C=NC1CCC(CC2CCC(N=C=O)CC2)CC1` (stereo not given), the Potency entry is “inactive”.

As to `Cc1cc(C)n(CO)n1`, the Potency entry was “inactive”.

Consider `O=C(O)CCC(=O)OC[C@@H](NC(=O)C(Cl)Cl)[C@H](O)c1ccc([N+](=O)[O-])cc1`, for which the Potency result is “inactive”.

The values are drawn from PubChem BioAssay (Tox21).
